PubChem BioAssay AID1508600 (Functional Genomics Laboratory (NCATS/FGL), 2020)
About 3,700 (7%) of roughly 53,000 sequences were called active. The full list was thinned out, with actives kept by preference. Values without a mark were called inactive.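 The calls were made as follows: active = gene knockdowns whose robust z-score for IL-1 alpha signal is at least 2 or at most -2, so actives lie on both sides; inactive = the rest.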

assay: Components of the Cytosolic LPS Sensing Pathway: Gene Identification via Genome-wide siRNA Screen; settings: RAW264.7 macrophages, IL-1a HTRF, actives lie on both sides, screened at 100 nM (by protocol), cells primed 5 h with Pam3CSK4 first;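 also: robust z of the log signal after scaling to non-targeting control siRNA wells of the plate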
Outline: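 Using IL-1a HTRF as read-out, the screen measured release from RAW264.7 cells after 48h siRNA knockdown (100 nM), 5 h Pam3CSK4 priming and 24 h cytosolic LipidA. Values were expressed relative to negative-control wells as robust z-scores.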

| Sequence | z-score |
| --- | --- |
| CCUUGGAAUGCAUAGCCAATT against Sdk1 | 0.285 |
| GCGUGGAGAACCGUUAAUCTT against Shroom3 | 0.845 |
| GGGUUCAAGAUAUCAAGUATT against 4933434E20Rik | 1.23 |
| GGGCAUAGAUUAGUCUUUATT against Ing2 | 1.01 |
| GGUUACUGCUCUCAUGUACTT against Olfr247 | -1.28 |
| CCAACUAAGUGAAAUUCCATT against Aspn | -1.26 |
| GCAAGUUGUCAAAUCUAAATT against Tspan13 | 1.42 |
| GGCAGACAAUCAAUGAAAUTT against Padi4 | -0.451 |
| CCUGGUAAAAGACUGGGCUTT against Dnal1 | 1.76 |
| GCAGAAUUGAAGCUGGAAUTT against Stag1 | 2.49 (active) |
| UACUACAACCGCACAGUGATT against Tmc6 | 0.522 |
| GGCAUUUAGUAAAACCCUUTT against Rnf144a | -2.43 (active) |
| GGUGGUGAACUGUUUGACCTT against Pnck | -1.58 |
| AAGAAUACUCAGAUCAGUUTT against Magee2 | 0.111 |
| GGAAAAUGUCCGUAAAAGGTT against Dtx2 | 0.196 |
| GGCUGAUGGAAAUCCUUAATT against Ctif | 0.0158 |
| GGCCCUCAAAAAUCACGAGTT against Ehd1 | 1.11 |
| GUGCAACGUGAGCAAUACGTT against Selenbp2 | -0.417 |
| GGCAUAAGAAAAUGGACCCTT against Fhit | 2.04 (active) |
| GGAAAUGUGGUAAUUCCGATT against Cd44 | 0.256 |
| GGAACCAGAUCUCAUGCCCTT against Endov | -1.47 |
| GGAGCUGGUGGAUCUGAAGTT against Ubfd1 | 1.26 |
| GCUAAUCGAAGUUGAAAUUTT against Soga3 | -0.316 |
| GGCGGUUUCACCUAUACAATT against Rspo4 | 0.821 |
| CCGCUACCAGAUAAACUCGTT against BC053393 | 0.984 |
| GGAUUCAGGAACACGGAGATT against D17H6S53E | 2.29 (active) |
| CCCUCAAAACCUAUGCCUUTT against Ugt1a2 | 0.715 |

| Sequence | z-score |
| --- | --- |
| GGCUACAAGGAGAAGUUUGTT against Traf3 | 2.02 (active) |
| GCAUGAGAGGUUUCAGUAUTT against Rnf150 | 0.454 |
| GGUAGAAGAAUUGUUUGUGTT against Tcp11l1 | 0.967 |
| GGGCAUGUGAUAGAACAAUTT against Stoml1 | -0.701 |
| GCCAAAACAUUUCAGAGCCTT against Hemk1 | -0.000768 |
| GGUUGUGACAAUGUGAUCCTT against Coro1a | -2.22 (active) |
| GGUGACAGAUGUUUAUGAGTT against Ccdc28b | -1.91 |
| GGAACGAGUUUUGAAAAAATT against Creb3l3 | 0.073 |
| CGAACACUCGUUAAAGAAATT against Krt23 | 0.247 |
| GCAAGAAAAGGUGCUAUCUTT against Med4 | -0.314 |
| GGGCUUUGGAUGAACUGCATT against Cldn17 | -0.0702 |
| GGAAGUUGACAAAAUAGUGTT against Dlgap5 | 0.389 |
| GGAAUGCUAUCAGAGAAGATT against Zmym5 | -0.0365 |
| GGACAAGGCCCUCAUGAUUTT against Nek8 | -0.468 |
| GGGAAGAGUUGGAUCGAUCTT against Shkbp1 | -0.0675 |
| GGGCUUCACCCUCAUACAATT against Pirt | 2.26 (active) |
| GGAAAGUGCCAUGAAGACCTT against Dbi | -1.42 |
| GCACCUCCUGGGAUUACAUTT against Crp | 0.412 |
| GGUCAUCCUUGCCAAUCUCTT against Olfr686 | -2.11 (active) |
| GGUCUUCAGAUAAUCUUCCTT against Brinp1 | 1.91 |
| GAGAACAAGCCUAAGCCCATT against V1rb5 | 1.44 |
| GGCCGAUGCCAAAUUGGUATT against Olfm1 | 0.0323 |
| GGGUGUCACAAAAUAAAAUTT against Sigirr | -0.245 |
| GGAGAUAACACCGUUACUUTT against Olfr769 | 0.766 |
| GGGUUAGGCCAGUUCUGAUTT against Reg3d | -2.08 (active) |
| GCACUUGACAAGCAACAGUTT against Jup | -2.3 (active) |
| CGACCAUUCCUUUGAGUUATT against Atl1 | 3.09 (active) |
